Test [1] can be described thus: small molecules captured by biotinylated probe aFSTL3 – biochemical, small-molecule microarray, fluorescence 635/667, stem cell growth factor project, primary screen (AID 1064).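 Note: measures binding of the biotinylated anti-FSTL3 antibody to printed compounds.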 Particulars: higher = more signal.
Test [2] in a line: binders from COS7 lysate, DM2A8 probe, primary screen, torsin A project, cell lysate, small-molecule microarray, fluorescence 635/667 (AID 1065). The following applies: higher = more signal, COS7 lysate expressing mutant human TOR1A.
The nature of test [3]: small molecules captured by biotinylated probe aFGF2 – biochemical, small-molecule microarray, fluorescence 635/667, stem cell growth factor project, primary screen (AID 1067).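 Note: measures binding of biotinylated aFGF2 protein to printed compounds on slides; z-score merges feature fluorescence and signal-to-noise across triplicate slides.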 Particulars: higher = more signal.
Test [4] is described as follows: small molecules captured by biotinylated probe aFGF10 – biochemical, small-molecule microarray, fluorescence 635/667, stem cell growth factor project, primary screen (AID 1071).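 Note: score merges 667 nm spot intensity and signal to noise from triplicate slides.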 Particulars: higher = more signal.
Test [5] concerns the target Neurogenic locus notch homolog protein 2 (Homo sapiens) (UniProt Q04721). Briefly: small molecules binding Notch2 protein – biochemical, small-molecule microarray, 635 nm fluorescence, stem cell growth factors, primary screen (AID 1073). Particulars: higher = more signal.
Test [6] has as its target Pro-neuregulin-1, membrane-bound isoform (Homo sapiens) (UniProt Q02297). Briefly: small molecules binding neuregulin-1 protein – biochemical, small-molecule microarray, fluorescence 635/667, psychiatric disease protein project, primary screen (AID 1075).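 Note: score combines 667 nm spot fluorescence with signal to noise.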 The following applies: NRG1 binding, 635 nm fluorescence, higher = more signal.
For test [7], the system named is Neuregulin-1 EGF-like domain. Put plainly: small molecules binding NRG1 EGF domain – biochemical, small-molecule microarray, 635 nm fluorescence, primary screen (AID 1081).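 Note: binding of the protein to compounds printed on small-molecule microarray slides.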 Particulars: higher = more signal.
Test [8] is described as follows: FRG1 expression reporter modulators in myotubes – cell-based, C2C12 myotubes, firefly/Renilla luciferase, luminescence, FRG1 inhibition for FSHD, primary screen (AID 1084). Particulars: FRG1 promoter luciferase, higher = more signal, called active from +8 up or from −8 down.
Test [9] in a line: small molecules captured by biotinylated probe aFST – biochemical, small-molecule microarray, fluorescence 635/667, stem cell growth factor project, primary screen (AID 1086).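 Note: score merges 667 nm fluorescence with signal-to-noise of each printed compound spot.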 The following applies: higher = more signal.
Test [10] in a line: binders of probe aHhip on microarray, primary screen, stem cell growth factor project, biochemical, small-molecule microarray, fluorescence 635/667 (AID 1087).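 Note: score merges spot fluorescence at 667nm with spot signal to noise ratio.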 The following applies: higher = more signal.
In test [11] the test system is PRMT1 (protein arginine N-methyltransferase 1). Put plainly: small molecules binding arginine methyltransferase PRMT1 – biochemical, small-molecule microarray, 635 nm fluorescence, primary screen (AID 1088).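 Note: binding of Prmt1 protein to compounds spotted on small-molecule microarray slides.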 The following applies: higher = more signal.
Test [12] can be described thus: growth effects on S. cerevisiae YJM789 – YJM789 clinical isolate, OD600, 24 h, basal, primary screen (AID 1089).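 Note: growth of clinical yeast isolate S. cerevisiae YJM 789 seeded 1000 cells per well; test concentration not given here.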 Particulars: higher = more signal, called active from +8 up or from −8 down.
Test [13] is described as follows: S. pombe growth modifiers, basal conditions – strain 972, OD600, 24 h, no modulator, primary screen (AID 1090).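 Note: basal condition with compound alone and no growth modifier present; test concentration not given here.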 Particulars: S. pombe 972 growth, higher = more signal, called active from +8 up or from −8 down.
A short description of test [14]: budding yeast growth modifiers under rapamycin – strain BY4716, OD600, 96 h, primary screen (AID 1091). Note: test concentration not given here. The following applies: S. cerevisiae BY4716 + rapamycin, higher = more signal, called active from +8 up or from −8 down.
Test [15] has as its target Torsin-1A-interacting protein 2 (Homo sapiens) (UniProt Q8NFQ8). Briefly: small molecules binding lysate-expressed LULL1 – cell lysate, human LULL1 lysate, 635/667 nm fluorescence, primary screen (AID 1092).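 Note: probe is lysate of COS7 cells overexpressing human LULL1; score merges per-feature 667 nm fluorescence with signal-to-noise.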 The following applies: small-molecule microarray, hLULL1 lysate binding, 635 nm fluorescence; higher = more signal.
The nature of test [16]: optical density change of DRC41 E. coli – strain DRC41, OD650, 24 h, E. coli filamentation project, primary screen (AID 1093).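 Note: MC1000 strain lacking acrAB efflux and sulA so SOS filamentation is blocked; test concentration not given here.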 The following applies: E. coli DRC41 growth, higher = more signal, called active from +8 up or from −8 down.
Test [17] is described as follows: probe aLefty2 binding to arrayed compounds – biochemical, biotinylated probe, 635/667 nm fluorescence, primary screen (AID 1094).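 Note: score merges spot fluorescence near 667 nm with spot signal-to-noise ratio.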 Particulars: small-molecule microarray, higher = more signal.
In test [18] the test system is Noggin (protein binding on small-molecule microarray). Briefly: small molecules binding Noggin protein – biochemical, 635/667 nm fluorescence, primary screen (AID 1095).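 Note: score merges 667 nm feature fluorescence with signal to noise over triplicate slides.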 The following applies: 635 nm fluorescence, higher = more signal.
For test [19], the target named is Neurogenic locus notch homolog protein 3 (Homo sapiens) (UniProt Q9UM47). Put plainly: small molecules binding NOTCH3 protein – biochemical, 635/667 nm fluorescence, primary screen (AID 1096). The following applies: small-molecule microarray, 635 nm fluorescence, higher = more signal.
Test [20] can be described thus: probe aEGFR binding to arrayed compounds – biochemical, biotinylated probe, 635/667 nm fluorescence, primary screen (AID 1097).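 Note: probe is a biotinylated anti-EGFR antibody binding compounds printed on slides; score combines fluorescence near 667 nm and signal to noise of each spot.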 The following applies: small-molecule microarray, higher = more signal.

Activity calls are given as the source filed them.

Our source for the composite z-score and z-score values is PubChem BioAssay.

Neurogenic locus notch homolog protein 2 (Homo sapiens), sequence (Q04721 whole entry, looked up, canonical isoform): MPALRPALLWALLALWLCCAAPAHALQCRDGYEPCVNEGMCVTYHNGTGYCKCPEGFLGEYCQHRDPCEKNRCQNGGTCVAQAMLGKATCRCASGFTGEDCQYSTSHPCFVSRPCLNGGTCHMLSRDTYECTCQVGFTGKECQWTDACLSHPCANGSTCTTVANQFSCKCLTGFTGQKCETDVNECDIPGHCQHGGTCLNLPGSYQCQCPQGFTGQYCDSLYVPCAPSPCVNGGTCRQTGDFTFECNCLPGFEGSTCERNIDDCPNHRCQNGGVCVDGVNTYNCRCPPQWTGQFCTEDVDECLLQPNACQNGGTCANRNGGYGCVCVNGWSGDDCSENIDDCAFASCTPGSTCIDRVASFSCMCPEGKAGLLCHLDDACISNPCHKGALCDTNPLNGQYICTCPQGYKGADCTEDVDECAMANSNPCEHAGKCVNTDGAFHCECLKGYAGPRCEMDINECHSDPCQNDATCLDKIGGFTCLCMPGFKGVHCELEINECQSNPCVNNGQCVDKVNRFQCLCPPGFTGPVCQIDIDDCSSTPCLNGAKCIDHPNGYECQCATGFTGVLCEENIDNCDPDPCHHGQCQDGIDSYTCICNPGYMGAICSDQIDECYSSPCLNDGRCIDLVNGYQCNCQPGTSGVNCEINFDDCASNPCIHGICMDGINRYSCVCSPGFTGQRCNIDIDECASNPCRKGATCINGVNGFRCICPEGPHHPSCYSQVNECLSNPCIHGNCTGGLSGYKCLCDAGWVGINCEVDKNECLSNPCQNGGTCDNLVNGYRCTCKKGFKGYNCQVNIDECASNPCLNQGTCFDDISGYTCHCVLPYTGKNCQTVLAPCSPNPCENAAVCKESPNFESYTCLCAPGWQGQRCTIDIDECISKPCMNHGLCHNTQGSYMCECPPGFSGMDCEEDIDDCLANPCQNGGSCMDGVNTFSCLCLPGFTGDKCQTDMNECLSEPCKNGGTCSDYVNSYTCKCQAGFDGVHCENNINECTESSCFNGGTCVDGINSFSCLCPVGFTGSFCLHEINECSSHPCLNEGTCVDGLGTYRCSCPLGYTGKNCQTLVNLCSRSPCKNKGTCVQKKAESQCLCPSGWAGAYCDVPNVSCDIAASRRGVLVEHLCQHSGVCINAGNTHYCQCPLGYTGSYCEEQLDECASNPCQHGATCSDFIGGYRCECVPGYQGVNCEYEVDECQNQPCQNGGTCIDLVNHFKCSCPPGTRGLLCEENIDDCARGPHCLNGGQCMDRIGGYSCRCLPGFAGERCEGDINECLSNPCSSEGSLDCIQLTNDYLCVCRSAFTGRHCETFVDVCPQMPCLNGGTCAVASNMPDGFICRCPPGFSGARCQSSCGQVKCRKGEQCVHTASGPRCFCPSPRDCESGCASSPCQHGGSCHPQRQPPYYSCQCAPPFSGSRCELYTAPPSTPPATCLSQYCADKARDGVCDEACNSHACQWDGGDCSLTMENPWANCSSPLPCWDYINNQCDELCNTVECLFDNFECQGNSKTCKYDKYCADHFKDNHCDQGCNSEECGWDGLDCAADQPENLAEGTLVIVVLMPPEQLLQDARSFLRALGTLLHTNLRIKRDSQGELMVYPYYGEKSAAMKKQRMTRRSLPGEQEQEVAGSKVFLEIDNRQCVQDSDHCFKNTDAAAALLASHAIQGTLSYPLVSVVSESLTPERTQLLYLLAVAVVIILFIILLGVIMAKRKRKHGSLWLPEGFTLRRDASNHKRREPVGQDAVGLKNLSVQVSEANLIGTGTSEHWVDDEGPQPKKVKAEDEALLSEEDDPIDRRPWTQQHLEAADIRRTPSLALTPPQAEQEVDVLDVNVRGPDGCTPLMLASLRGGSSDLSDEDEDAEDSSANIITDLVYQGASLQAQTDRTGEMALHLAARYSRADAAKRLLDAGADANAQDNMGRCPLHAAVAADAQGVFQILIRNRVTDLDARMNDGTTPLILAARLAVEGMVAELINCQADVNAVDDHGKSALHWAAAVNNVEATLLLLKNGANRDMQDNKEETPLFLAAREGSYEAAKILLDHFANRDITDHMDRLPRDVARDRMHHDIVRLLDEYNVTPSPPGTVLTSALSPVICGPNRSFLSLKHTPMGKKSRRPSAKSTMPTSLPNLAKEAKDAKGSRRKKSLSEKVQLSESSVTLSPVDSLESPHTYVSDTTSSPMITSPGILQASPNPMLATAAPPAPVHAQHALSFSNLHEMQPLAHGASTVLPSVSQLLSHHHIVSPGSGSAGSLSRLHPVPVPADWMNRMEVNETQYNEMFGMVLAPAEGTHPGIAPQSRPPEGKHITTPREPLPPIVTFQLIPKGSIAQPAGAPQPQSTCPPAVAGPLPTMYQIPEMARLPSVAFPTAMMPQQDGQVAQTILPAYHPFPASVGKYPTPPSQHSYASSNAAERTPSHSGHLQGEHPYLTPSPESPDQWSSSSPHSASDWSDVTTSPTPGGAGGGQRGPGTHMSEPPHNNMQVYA
Pro-neuregulin-1, membrane-bound isoform (Homo sapiens), sequence (Q02297 whole entry, looked up, the tested form may be a part, canonical isoform): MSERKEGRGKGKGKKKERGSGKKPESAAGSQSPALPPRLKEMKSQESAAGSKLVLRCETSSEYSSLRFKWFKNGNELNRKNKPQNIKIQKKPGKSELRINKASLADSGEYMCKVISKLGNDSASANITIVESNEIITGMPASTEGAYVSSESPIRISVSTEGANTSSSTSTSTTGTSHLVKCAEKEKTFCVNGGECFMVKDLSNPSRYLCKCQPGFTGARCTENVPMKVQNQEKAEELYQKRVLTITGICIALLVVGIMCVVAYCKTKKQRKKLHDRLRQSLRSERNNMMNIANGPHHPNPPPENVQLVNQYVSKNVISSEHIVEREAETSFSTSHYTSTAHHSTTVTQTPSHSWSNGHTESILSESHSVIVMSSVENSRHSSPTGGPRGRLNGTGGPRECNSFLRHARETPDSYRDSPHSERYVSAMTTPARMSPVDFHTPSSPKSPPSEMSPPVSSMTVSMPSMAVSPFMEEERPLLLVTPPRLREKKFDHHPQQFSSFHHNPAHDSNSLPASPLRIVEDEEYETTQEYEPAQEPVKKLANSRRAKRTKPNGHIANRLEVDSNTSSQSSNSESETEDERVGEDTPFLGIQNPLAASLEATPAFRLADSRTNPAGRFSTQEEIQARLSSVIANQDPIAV
Torsin-1A-interacting protein 2 (Homo sapiens), sequence (Q8NFQ8 whole entry, looked up): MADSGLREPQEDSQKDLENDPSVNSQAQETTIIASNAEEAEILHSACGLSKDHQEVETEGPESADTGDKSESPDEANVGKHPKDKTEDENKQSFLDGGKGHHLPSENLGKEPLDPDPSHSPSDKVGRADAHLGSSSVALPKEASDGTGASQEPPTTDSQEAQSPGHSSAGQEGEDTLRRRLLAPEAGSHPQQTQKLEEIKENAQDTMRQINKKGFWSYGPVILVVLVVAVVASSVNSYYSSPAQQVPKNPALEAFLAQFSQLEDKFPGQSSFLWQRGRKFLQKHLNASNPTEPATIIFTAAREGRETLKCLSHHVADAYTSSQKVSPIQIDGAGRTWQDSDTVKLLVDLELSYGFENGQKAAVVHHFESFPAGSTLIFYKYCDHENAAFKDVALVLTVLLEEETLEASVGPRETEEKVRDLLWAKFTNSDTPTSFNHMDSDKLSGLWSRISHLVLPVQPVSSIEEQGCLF

For `O=C1N[C@@H](Cc2ccccc2)C(=O)N2[C@@H]1C[C@@H](C(=O)O)[C@H]2c1ccc(O)cc1`, the composite z-score in [1] is 0.106; in test [2], 0.726; in test [3] it was -0.0773; in [4], 0.473; in test [5], 0.0865; in test [6], 1.77. Moreover, the composite z-score in test [7] was 1.37; in [9], 0.661; in [10], -0.257; in test [11] it was 1.19; in test [15] it was 2.41; in [17], 0.391. Moreover, the composite z-score in test [18] stood at 1.5; in [19], 1.11; in test [20], 0.335. In addition, the z-score in test [8] is 4.65 (inactive); in test [12] it was -0.0447 (inactive); in [13], -0.701 (inactive); in [14], -0.54 (inactive); in test [16] it was 1.54 (inactive).

For `COc1cc(NN2C(C(O)c3cc(OC)c(OC)c(OC)c3)C=CC3C(=O)N(c4ccccc4)C(=O)C32)cc(OC)c1OC` (stereo not given), the composite z-score in test [1] turned out to be 0.457; in test [2] it was 0.512; in [3], 0.432; in test [4] it was 1.09; in test [5], 1.57; in test [6] it was 1.79. Besides, the composite z-score is 1.38 in test [7]; 0.669 in test [9]; -0.0631 in [10]; 1.51 in test [11]; 2.93 in test [15]; 0.688 in test [17]. The composite z-score in test [18] worked out at 1.34; in [19] it was 1.02; in test [20], 0.139. The z-score is 0.997 (inactive) in test [8]; 0.613 (inactive) in test [12]; 0.712 (inactive) in test [13]; 0.219 (inactive) in test [14]; -1.94 (inactive) in [16].

Turning to `[N-]=[N+]=NCc1ccccc1C[C@]1(C(=O)N2CCOCC2)COC(c2ccc(OCCCO)cc2)=N1`, the composite z-score in test [1] was determined as 0.518; in test [2], 0.456; in [3], 0.083; in [4], 0.973; in [5], 0.626; in test [6], 1.02. Moreover, the composite z-score in test [7] was 1.24; in [9] it was 0.73; in [10], -0.0237; in test [11], 1.5; in test [15], 2.39; in test [17], 0.273. For the same molecule, the figures for the composite z-score in test [18], in test [19] and in test [20] were -0.296, 0.364 and 0.0706, respectively. Besides, the z-score in [8] is -2.87 (inactive); in test [12], -0.486 (inactive); in [13], -5.38 (inactive); in test [14], 32.4 (active); in test [16], 3.3 (inactive).

Consider `CC(C)CNC(=O)[C@@]1(c2ccc([N+](=O)[O-])cc2)CC(=O)N(C2CCCCC2)[C@@H]1c1ccc(CO)cc1`, for which the composite z-score in test [1] was 0.574; in test [2], 0.219; in test [3], 0.0353; in test [4], -0.0872; in [5], 0.554; in test [6] it was 0.452. Also, the composite z-score was 1.26 in [7]; 0.859 in [9]; -0.132 in [10]; 0.566 in test [11]; 2.54 in [15]; 0.136 in [17]. The figures for the composite z-score in test [18], in test [19] and in test [20] were -0.318, -0.0858 and -0.0989, respectively. The z-score is -0.639 (inactive) in test [8]; -0.563 (inactive) in [12]; -0.514 (inactive) in test [13]; -0.548 (inactive) in test [14]; 0.861 (inactive) in test [16].

With `C=CCNC(=O)[C@@H]1[C@H]2C(=O)O[C@H](c3ccccc3)[C@H](c3ccccc3)N2[C@H](c2ccc(O)cc2)[C@@]12C(=O)N(C(=O)OCCOC)c1ccc(C#CCCO)cc12`, the composite z-score in test [1] was -0.0125; in [2] it was 0.376; in test [3] it was -0.0222; in [4] it was 0.82; in test [5], 0.258; in test [6], 1.05. For the same molecule, the composite z-score came out at 1.35 in [7]; 0.256 in test [9]; 0.0274 in test [10]; 1.41 in [11]; 2.57 in [15]; 0.0278 in test [17]. Besides, the figures for the composite z-score in [18], in test [19] and in [20] were 0.686, 0.52 and 0.189, respectively. Moreover, the z-score in test [8] was 0.354 (inactive); in [12], 0.434 (inactive); in test [13], 0.53 (inactive); in [14] it was 1.17 (inactive); in [16], -0.369 (inactive).

Turning to `CN(C)C(=O)[C@@]1(CCC(=O)OC(C)(C)C)N=C(c2ccc(OCCCO)cc2)O[C@H]1c1ccccc1CN=[N+]=[N-]`, the composite z-score in test [1] was -0.0162; in test [2], 1.01; in [3], 0.0408; in test [4], 0.39; in test [5] it was 1.06; in test [6], 1.92. In addition, the composite z-score in test [7] was found to be 1.28; in [9], 0.717; in [10], 0.0373; in test [11] it was 1.51; in [15] it was 3.83; in test [17], 0.047. In addition, the composite z-score in test [18] was 0.968; in [19], 0.599; in test [20] it was -0.0238. Besides, the z-score in test [8] was -0.119 (inactive); in test [12], -0.142 (inactive); in test [13], 0.245 (inactive); in [14], -1.11 (inactive); in test [16], 0.488 (inactive).

`Cc1ccc(C(C)CC(O)C2C=CC3C(=O)N(c4ccccc4)C(=O)C3N2Nc2ccc(C#N)cc2)o1` (stereo not given): the composite z-score in test [1] is 0.0794; in test [2] it was -0.28; in test [3], 0.0489; in [4], 0.954; in test [5], 1.7; in test [6], 1.88. Also, the composite z-score in [7] is 1.08; in [9], 0.998; in test [10], -0.283; in test [11], 1.55; in test [15] it was 3.46; in test [17], 0.188. Moreover, the figures for the composite z-score in test [18], in [19] and in test [20] were 0.383, 1.13 and 0.122, respectively. Besides, the z-score in [8] was -0.629 (inactive); in test [12] it was -26 (active); in test [13], -16.8 (active); in test [14] it was -3.16 (inactive); in test [16] it was -0.0931 (inactive).

Turning to `COC(=O)[C@@]1(Cc2ccccc2CN=[N+]=[N-])N=C(c2ccc(OCCCO)cc2)O[C@H]1c1ccccc1CN=[N+]=[N-]`, the composite z-score in [1] is 0.629; in [2] it was -0.43; in test [3], -0.0457; in test [4] it was 0.0746; in [5] it was -0.733; in [6] it was 0.846. Moreover, the composite z-score in [7] was 1.22; in test [9], -0.574; in test [10], -0.226; in test [11] it was 0.812; in [15] it was 1.3; in [17] it was -0.0458. Moreover, the composite z-score was -0.56 in [18], -0.498 in test [19] and -0.21 in [20]. For the same molecule, the z-score in test [8] was -1.23 (inactive); in [12] it was 0.84 (inactive); in test [13], 1.96 (inactive); in test [14], 35.5 (active); in [16], 0.478 (inactive).

Consider `O=C1O[C@H](c2ccccc2)[C@H](c2ccccc2)N2[C@H]1[C@@H](C(=O)Nc1nc3ccccc3s1)[C@]1(C(=O)Nc3ccc(C#CC4=CCCCC4)cc31)[C@H]2c1ccc(O)cc1`, for which the composite z-score in test [1] was -0.384; in [2], 0.255; in test [3], -0.0281; in test [4] it was 0.352; in test [5] it was 0.747; in test [6] it was 1.44. For the same molecule, the composite z-score in test [7] is 1.1; in [9] it was 0.845; in [10], -0.0994; in test [11], 1.55; in [15], 2.88; in [17], -0.12. Also, the composite z-score in [18] was 1.1; in test [19] it was 1.06; in [20] it was -0.0679. For the same molecule, the z-score in test [8] was -0.305 (inactive); in test [12] it was 0.556 (inactive); in [13] it was 0.589 (inactive); in [14], 0.401 (inactive); in test [16] it was 1.97 (inactive).
